Results filed as inconclusive are left out. Where a call stands in place of a potency, no number is given. Active and inactive are the calls of the source. Calls come from the whole dose curve; as a rule, active = well fitted inhibition curve with a large enough effect; inconclusive = small, poorly fitted or top-dose-only effect; inactive = flat fitted curve, though single readings scatter.
System: SC27B
Assay: qHTS profiling for inhibitors of Plasmodium falciparum proliferation (AID 504749); note: nearly all actives have a fitted effect of over 60% in size
Details: P. falciparum in erythrocytes, SYBR Green DNA, 72 h; series mostly up to 28.7 µM
Procedure, shortened: (§1)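 SYBR Green fluorescence (ex 485 nm, em 535 nm) reports parasite DNA after 72 h compound exposure of infected red cells at 0.3% parasitemia, 2.5% hematocrit; signal normalized to 0.29 uM artemisinin and vehicle wells.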
Potency is the fitted concentration of half-maximal effect.

| SMILES | Potency |
| --- | --- |
| CC(C)COCC(CN(Cc1ccccc1)c1ccccc1)N1CCCC1 (stereo not drawn) | inactive |
| CCC(=O)c1ccc2c(c1)N(CCCN(C)C)c1ccccc1S2 | inactive |
| CNC1(C)C2CCC(C2)C1(C)C (stereo not drawn) | inactive |
| Cc1nc2ccccn2c(=O)c1CCN1CCC(C(=O)c2ccc(F)cc2)CC1 | inactive |
| CN(C)CC[C@@H](c1ccc(Br)cc1)c1ccccn1 | inactive |
| CC(=O)[C@]1(O)Cc2c(O)c3c(c(O)c2[C@@H](O[C@H]2C[C@H](N)[C@H](O)[C@H](C)O2)C1)C(=O)c1ccccc1C3=O | 5.01 µM (active) |
| Brc1c(NC2=NCCN2)ccc2nccnc12 | inactive |
| CCCCCCCC/C=C\CCCCCCCC(=O)NCc1ccc(O)c(OC)c1 | 10 µM (active) |
| NC(N)=N/N=C/c1c(Cl)cccc1Cl | inactive |
| CN(C(=O)CCCOc1ccc2[nH]c(=O)ccc2c1)C1CCCCC1 | inactive |
| CCN(CC)CCNC(=O)c1cc(S(C)(=O)=O)ccc1OC | inactive |
| CC1=C(C)C(=O)C(CCCCC#CCCCC#CCO)=C(C)C1=O | 7.08 µM (active) |
| CCCN1C[C@H](CSC)C[C@@H]2c3cccc4[nH]cc(c34)C[C@H]21 | 11.2 µM (active) |
| CCOC(=O)C1=C(C)NC(C)=C(C(=O)OC)C1c1cccc([N+](=O)[O-])c1 (stereo not drawn) | 12.6 µM (active) |
| NC(=Nc1ccccc1)Nc1ccccc1 | inactive |
| CN(C)C/C=C(/c1ccc(Br)cc1)c1cccnc1 | inactive |
| CC1=NS(=O)(=O)c2cc(Cl)ccc2N1 | inactive |
| O=C1NCN(c2ccccc2)C12CCN(CCCC(c1ccc(F)cc1)c1ccc(F)cc1)CC2 | 8.91 µM (active) |
| OC(CCN1CCCCC1)(c1ccccc1)C1CCCCC1 (stereo not drawn) | inactive |
| O=C1CC2(CCCC2)CC(=O)N1CCCCN1CCN(c2ncccn2)CC1 | inactive |
| O=C(CCCN1CCC(O)(c2cccc(C(F)(F)F)c2)CC1)c1ccc(F)cc1 | 11.2 µM (active) |

System: TAB109
Assay: as above
Details: P. falciparum in erythrocytes, SYBR Green DNA, 72 h; series mostly up to 28.7 µM
Procedure, shortened: as §1

| SMILES | Potency |
| --- | --- |
| CC(C)COCC(CN(Cc1ccccc1)c1ccccc1)N1CCCC1 (stereo not drawn) | inactive |
| CNC1(C)C2CCC(C2)C1(C)C (stereo not drawn) | inactive |
| c1cc(CN2CCCCC2)cc(OCCCNc2nc3ccccc3s2)c1 | 2.24 µM (active) |
| CCCC(C(=O)OCCN(CC)CC)(c1ccccc1)c1ccccc1 | 11.2 µM (active) |
| CN(C)CCN(Cc1cccs1)c1ccccn1 | 4.47 µM (active) |
| CC(=O)[C@]1(O)Cc2c(O)c3c(c(O)c2[C@@H](O[C@H]2C[C@H](N)[C@H](O)[C@H](C)O2)C1)C(=O)c1ccccc1C3=O | 3.98 µM (active) |
| CN(C(=O)CCCOc1ccc2[nH]c(=O)ccc2c1)C1CCCCC1 | inactive |
| CCN(CC)CCNC(=O)c1cc(S(C)(=O)=O)ccc1OC | inactive |
| CCCN1C[C@H](CSC)C[C@@H]2c3cccc4[nH]cc(c34)C[C@H]21 | 12.6 µM (active) |
| NC(=Nc1ccccc1)Nc1ccccc1 | inactive |
| O=C1NCN(c2ccccc2)C12CCN(CCCC(c1ccc(F)cc1)c1ccc(F)cc1)CC2 | 6.31 µM (active) |
| COc1cc(C(=O)OCCCN2CCCN(CCCOC(=O)c3cc(OC)c(OC)c(OC)c3)CC2)cc(OC)c1OC | 11.2 µM (active) |
| O=C1CC2(CCCC2)CC(=O)N1CCCCN1CCN(c2ncccn2)CC1 | inactive |
| O=C(CCCN1CCC(O)(c2cccc(C(F)(F)F)c2)CC1)c1ccc(F)cc1 | 8.91 µM (active) |

System: TAB113
Assay: as above
Details: P. falciparum in erythrocytes, SYBR Green DNA, 72 h; series mostly up to 28.7 µM
Procedure, shortened: as §1

| SMILES | Potency |
| --- | --- |
| CC(C)COCC(CN(Cc1ccccc1)c1ccccc1)N1CCCC1 (stereo not drawn) | inactive |
| CNC1(C)C2CCC(C2)C1(C)C (stereo not drawn) | inactive |
| NC(N)=NC(=O)Cc1c(Cl)cccc1Cl | inactive |
| Cc1nc2ccccn2c(=O)c1CCN1CCC(C(=O)c2ccc(F)cc2)CC1 | inactive |
| COc1ccc(CN(CCN(C)C)c2ccccn2)cc1 | inactive |
| CCCC(C(=O)OCCN(CC)CC)(c1ccccc1)c1ccccc1 | 10 µM (active) |
| CC(=O)[C@]1(O)Cc2c(O)c3c(c(O)c2[C@@H](O[C@H]2C[C@H](N)[C@H](O)[C@H](C)O2)C1)C(=O)c1ccccc1C3=O | 4.47 µM (active) |
| CN(C(=O)CCCOc1ccc2[nH]c(=O)ccc2c1)C1CCCCC1 | inactive |
| CCN(CC)CCNC(=O)c1cc(S(C)(=O)=O)ccc1OC | inactive |
| CC1=C(C)C(=O)C(CCCCC#CCCCC#CCO)=C(C)C1=O | 7.94 µM (active) |
| NC(=Nc1ccccc1)Nc1ccccc1 | inactive |
| CN(C)C/C=C(/c1ccc(Br)cc1)c1cccnc1 | inactive |
| CC1=NS(=O)(=O)c2cc(Cl)ccc2N1 | inactive |
| O=C1NCN(c2ccccc2)C12CCN(CCCC(c1ccc(F)cc1)c1ccc(F)cc1)CC2 | 12.6 µM (active) |
| OC(CCN1CCCCC1)(c1ccccc1)C1CCCCC1 (stereo not drawn) | inactive |
| COc1cc(C(=O)OCCCN2CCCN(CCCOC(=O)c3cc(OC)c(OC)c(OC)c3)CC2)cc(OC)c1OC | 11.2 µM (active) |
| O=C1CC2(CCCC2)CC(=O)N1CCCCN1CCN(c2ncccn2)CC1 | inactive |
| O=C(CCCN1CCC(O)(c2cccc(C(F)(F)F)c2)CC1)c1ccc(F)cc1 | 12.6 µM (active) |
